Bioassay records from PubChem BioAssay.
Only some compounds are listed: those with a hit (about 0.26% of all), similar ones and a draw of the others.
a7 integrin act – activators of alpha7 integrin expression for muscular dystrophy; alpha7betagal myoblasts, beta-gal FDG fluorescence, 48 h; Potency, µM (top dose mostly 38.3 µM), for inactives: at the top dose activation, hits mostly activators; 0.064% of 350,000 active; AID 624291;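 further: potency means the concentration at half of the fitted maximal effect; 100% = response of the positive control SU9516; nearly all actives have a fitted effect of over 60% in size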
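alpha7betagal+/- myoblasts (passage 13, 250/well) treated 48 h at 37C with compounds at 1:260 dilution of DMSO stock. Lysed, then beta-galactosidase activity read as FDG fluorescence (ex 480/em 540) after 30 min, with pre-read for autofluorescence.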
TSHR antagonist – human thyrotropin receptor antagonism | P16473 | TSHR-expressing cells, TSH-stimulated cAMP HTRF, 2 h; stronger effect = lower value | activity change, negative = inhibition, % at 11.5 µM | 0.2% of 330,000 active;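 active means activity change below a set negative limit, meaning inhibition stronger than a set level, cut at about -70% in these data; inconclusive means activity change between two set negative limits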; further: on the % scale 0 is the no-effect control and ±100 the full control effect
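Inhibition of cAMP made by TSHR-expressing cells under TSH stimulation (4nM final, EC80; 2 h, 37 deg C) is quantified with a one-step lysis HTRF kit, anti-cAMP cryptate versus cAMP-d2.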
TCR act – activates T cell receptor signaling; primary human leukocytes, anti-CD3, IL-2 HTRF, 48 h; Potency, µM (titrated, usually from 9.22 µM), inactives show top-dose activation of IL-2 secretion, most hits filed as activators; 330,000 tested, under 10 active; further: % of control where 0% means no effect
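48 hr co-incubation of compounds, a-CD3 beads and primary human leukocytes; IL-2 quantified homogeneously by HTRF with anti-IL-2 K and d2 conjugates.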
MBNL1 CUG block – blocks human MBNL1 binding to CUG repeat RNA; Q9NR56; TR-FRET MBNL1-His/biotin-(CUG)12 binding, 665/545 ratio; Potency, µM (series often up to 57.5 µM), for the others: top-dose activity change, negative = inhibition, most hits filed as inhibitors; 0.036% of 280,000 active; AID 2675; active means well fitted inhibition curve with a large enough effect in the signal ratio, with a control signal flat, not every such curve was filed as active; inconclusive means small, poorly fitted or top-dose-only effect, or effect the other way, or a change in a side signal; inactive means no such curve, though single readings can be large or run the other way; the % refers to the signal ratio; further: potency means the concentration at half of the fitted maximal effect; on the % scale 0 is the no-effect control and ±100 the full control effect
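His-tagged MBNL1 binding to biotinylated (CUG)12 RNA was measured by TR-FRET using terbium anti-His antibody (0.055 ng/ul final) and streptavidin-XL665 (5 nM final). Compounds were titrated 92 nM to 58 uM; 60 min at room temperature.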
TSG101-PTAP inh – blocks PTAP/TSG101 interaction to inhibit HIV-1 budding. 340,000 tested, under 10 active. Potency, µM (series often up to 115 µM), for inactives: at the top dose activity change, negative = inhibition, most hits filed as inhibitors. Q99816. Fluorescence polarization, FITC-PTAP peptide / Tsg101 binding; active means well fitted inhibition curve with a large enough effect in the main read-out, with a control signal flat, not every such curve was filed as active; inconclusive means small, poorly fitted or top-dose-only effect, or effect the other way, or a change in a side signal; inactive means no such curve, though single readings can be large or run the other way; further: potency means the concentration at half of the fitted maximal effect; % of control where 0% means no effect
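Compounds were pin-transferred onto Tsg101 binding domain (10 uM final) in HEPES pH 7.5 buffer, then FITC-PTAP peptide was added at 50 nM final. After 20 min at RT, polarization reported peptide displacement across a qHTS concentration series.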
CBFb RUNX1 block – blocks binding between human CBF-beta and RUNX1 | Q01196+Q13951 | AID 1477 | 230,000 tested, under 10 active | Potency, µM (doses to about 59.8 µM), inactives show at the top dose activity, negative = inhibition, hits mostly inhibitors | AlphaScreen CBFb-His/RUNX1-biotin binding, biochemical; further: % of control where 0% means no effect
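Interaction loss through any mechanism counts as activity. Pre-formed complex of His-CBF-beta and biotin-RUNX1 (30 nM apiece) is incubated with compound 15 min, then with 50 ng nickel and 50 ng streptavidin beads for 90 min before AlphaScreen detection.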
MBNL1 TRFRET – MBNL1-poly(CUG) RNA binding inhibition confirmed. Potency, µM (highest dose often 57.6 µM), without a hit: top-dose activity change, negative = inhibition, hits mostly inhibitors. TR-FRET MBNL1-His / biotin-(CUG)12 binding, 60 min. shares compounds with MBNL1 CUG block. AID 493199. 50% of 140 active
MBNL1-CUG Alpha – blocks MBNL1 binding to (CUG)12 RNA in AlphaScreen. AlphaScreen MBNL1-His / biotin-(CUG)12 binding. AID 493205. 30% of 140 active. shares compounds with MBNL1 CUG block. Potency, µM (titrated, usually from 57.7 µM), inactives show at the highest dose activity, negative = inhibition, usual class: inhibitors
MBNL1 HTRF CS – hit in HTRF counterscreen for MBNL1-poly(CUG) binding inhibitors. 20% of 120 active. Potency, µM (top dose mostly 57.6 µM), for inactives: at the highest dose activity, negative = inhibition, most hits filed as inhibitors. shares compounds with MBNL1 CUG block. AID 651843. His-Menin/biotin-MLL peptide TR-FRET counterscreen
An asterisk follows results filed as active; ? = inconclusive; / = not tested or not shown; [ ] = remark or other dose. Unless noted, the call rests on the fitted dose curve; in most records, active means well fitted curve in the direction sought with a large enough effect; inconclusive means small, poorly fitted or top-dose-only effect, or another doubt; inactive means no such curve, though single readings can be large; an effect the other way counts as inactive or inconclusive.

SMILES | a7 integrin act | TSHR antagonist | TCR act | MBNL1 CUG block | TSG101-PTAP inh | CBFb RUNX1 block | MBNL1 TRFRET | MBNL1-CUG Alpha | MBNL1 HTRF CS
Cc1nc(NC2CCCCC2)c2nc(-c3ccccc3)n(CC3CCN(C)CC3)c2n1 | / | / | / | / | / | 6% | / | / | /
COC(=O)C/C=C\[C@@H](C)[C@@H](/C=N\O[C@@H](C)c1cn([C@H]2COC[C@H]2O)nn1)NS(=O)(=O)c1ccc(C)cc1 | / | / | / | / | / | 10%[13.1 µM] | / | / | /
O=C1NC(Cc2c[nH]c3ccccc23)C(=O)N1Cc1ccccc1 (stereo unspecified) | 2% | -10 | -10% | -4% | 2% | / | / | / | /
CC(=O)NC(c1ccco1)c1cc(Cl)c2ccc(N(C)C)nc2c1O (stereo unspecified) | / | 29 | / | / | / | / | / | / | /
CCOC(=O)c1c(S(=O)(=O)NCC(=O)Nc2cccc(F)c2)c(C)n(C)c1C | 30% | 2 | 4% | -9% | -4% | / | / | / | /
Cc1oc2nc(SCCCC(=O)NCCO)nc(N)c2c1C | -14% | -13 | -1% | 20µM* | 2% | -1% | ? | ? | -3%
COc1ccc(Cc2n[nH]c(=S)n2NC(=O)Nc2ccc(Cl)c(Cl)c2)cc1 | ? | -1 | -7% | 14µM* | 0% | -3% | 10µM* | -28% | 41µM*
COc1cc2c(cc1OC)C1O[C@](CCCCN3C(=O)c4ccccc4C3=O)(C2)OC2=C1C(=O)CC(C)(C)C2 | / | / | / | 11%[11.5 µM] | / | / | / | / | /
CCOC(=O)/C(=N\Nc1cc(Cl)ccc1Cl)N1CC(C)OC(C)C1 (stereo unspecified) | -9% | 1 | -1% | 2% | -5% | 1% | / | / | /
Cc1ccc(NC(=O)Nc2ccc(F)c(Cl)c2)cc1 | -29% | -14 | 4% | 0% | -1% | 8% | / | / | /
COC(=O)NCc1cc2cc(Cl)ccc2[nH]1 | -7% | 27 | -9%[46.1 µM] | 40µM* | -4% | 9% | -12% | -16% | 1%
Cc1nc2ccccc2c(=O)n1/N=C/c1ccc(N(C)C)cc1 | 1% | -3 | 2% | ? | 1% | -9% | / | / | /
Cc1ccc(NC2c3ncccc3C(=O)N2Cc2cccs2)cc1 (stereo unspecified) | -17% | 0 | -4% | 40µM* | 0% | -7% | 52µM* | 26µM* | -4%
CCC(CC)NC(=O)Nc1ccc(F)c(Cl)c1 | 5% | 15 | 10% | 40µM* | -3% | 9% | ? | 4% | -23%
Cn1nccc1NC(=O)Nc1cccc(Br)c1 | ? | -4 | -4% | 10µM* | -5% | / | 8.2µM* | -5% | 26µM*
CCOC(=O)/C(=N\Nc1ccccc1Cl)N1CC(C)OC(C)C1 (stereo unspecified) | -36% | 9 | 7% | 0.025µM* | 0% | 5% | -4% | -6% | -1%
O=C1NC(=O)C2C1C(c1ccccc1)N1C3C(=O)NC(=O)C3C(c3ccccc3)N21 (stereo unspecified) | 27% | 4 | -2% | 32µM* | -4% | -10% | ? | ? | 1%
O=C(Nc1ccc(Cl)c(Cl)c1)Nn1cnnc1 | -7% | 39 | 5% | 7.9µM* | -1% | / | 6.5µM* | 12% | 33µM*
CC(C)N1CCC2(CC1)C(C#N)=C(N)NC(S)=C2C#N | / | 16 | 8%[46.1 µM] | ? | / | -8% | 21µM* | -12% | 18µM*
O=C1Cc2ccccc2C(=O)N1Cc1ccccc1 | 23% | -8 | 7% | 25µM* | -4% | 5% | -9% | ? | 3%
